High-throughput results as filed in PubChem BioAssay.
NOD2 RIPK2 PPI = NOD2-RIPK2 binding disruptors in cells, primary screen, fluorescence, CHO cells, BLA complementation | Receptor-interacting serine/threonine-protein kinase 2 (Homo sapiens), O43353 | CCF4 ratio | inhibition, % at 4.98 µM | hit rate 0.38% among 360,000 | AID 624267, 2012; in the data active = inhibition above about 21%;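 also: 0% = vehicle only and 100% = reference blocker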
TLR9-MyD88 inh = inhibitors of TLR9-MyD88 association in cells, primary screen, cell-based, CHO, BLA complementation, fluorescence; Toll-like receptor 9 (Homo sapiens) + Myeloid differentiation primary response protein …; CCF4 FRET ratio; inhibition, % at 4.98 µM; hit rate 0.21% among 340,000;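 active = inhibition above the mean over all tested compounds plus 3 SD, cut at about 21% in these data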;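 also: 0% = DMSO only wells and 100% = clavulanate BLA inhibitor control wells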
CRFR2-BP antag = antagonists of CRF-BP/CRF-R2 complex, primary screen, cell-based, HEK293, calcium dye fluorescence, uHTS; AID 588475, 2011; hit rate 0.59% among 350,000; CRF-induced calcium fluorescence; inhibition, % at 11.8 µM;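 active = inhibition of the ligand-induced calcium signal above about 50% at the single tested concentration, limit read from the data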
m5-HT2A agonist = mouse Htr2a agonists via beta-arrestin recruitment, primary screen, cell-based, luminescence | hit rate 0.66% among 360,000 | 5-hydroxytryptamine receptor 2A (Mus musculus), P35363 | CHO-K1 mHTR2A beta-arrestin complementation; percent of 30 µM serotonin response | AID 624169, 2012 | activation, % at 7.6 µM;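 active = activation above a run cutoff, the mean activation of all tested compounds plus 3 SD, cut at about 14% in these data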;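 also: 0% = plate median of compound wells and 100% = 30 µM serotonin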
TLR4 MyD88 comp = inhibitors of TLR4-MyD88 association in cells, primary screen, cell-based, HeLa CL3-4, BLA complementation, FRET ratio. Toll-like receptor 4 (Homo sapiens) + Myeloid differentiation primary response protein …. HeLa CL3-4 TLR4/MyD88 BLA complementation. inhibition, % at 8.4 µM. hit rate 0.18% among 200,000. AID 861, 2007; in the data active = inhibition above about 25%;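 also: 0% = vehicle and 100% = reference inhibitor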
ABHD5-PLIN5 inh = ABHD5-PLIN5 interaction inhibitors, primary screen, cell lysate, split luciferase complementation, luminescence; Perilipin-5 (Homo sapiens) + 1-acylglycerol-3-phosphate O-acyltransferase ABHD5 (Homo …; Split G. princeps luciferase complementation, 4 h; inhibition, % at 4 µM; hit rate 0.78% among 360,000;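 active = inhibition above the mean inhibition across every tested compound plus 3 SD, cut at about 22% in these data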;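 also: 0% = DMSO only wells and the 100% control is not disclosed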
Target sequence (Q00G26 whole entry, looked up): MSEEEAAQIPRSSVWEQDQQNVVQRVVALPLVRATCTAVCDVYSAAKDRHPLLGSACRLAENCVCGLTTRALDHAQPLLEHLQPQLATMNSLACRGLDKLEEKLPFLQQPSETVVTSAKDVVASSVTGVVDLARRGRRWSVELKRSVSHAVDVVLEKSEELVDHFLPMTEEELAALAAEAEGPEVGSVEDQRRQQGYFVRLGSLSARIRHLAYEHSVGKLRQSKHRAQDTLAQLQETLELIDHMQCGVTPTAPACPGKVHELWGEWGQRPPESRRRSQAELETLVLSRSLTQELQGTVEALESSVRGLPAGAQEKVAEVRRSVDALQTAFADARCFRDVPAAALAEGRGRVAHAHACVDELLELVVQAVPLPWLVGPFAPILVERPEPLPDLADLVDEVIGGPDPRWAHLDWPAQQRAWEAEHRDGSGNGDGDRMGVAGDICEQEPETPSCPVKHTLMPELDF
Target sequence (Q8WTS1 whole entry, looked up): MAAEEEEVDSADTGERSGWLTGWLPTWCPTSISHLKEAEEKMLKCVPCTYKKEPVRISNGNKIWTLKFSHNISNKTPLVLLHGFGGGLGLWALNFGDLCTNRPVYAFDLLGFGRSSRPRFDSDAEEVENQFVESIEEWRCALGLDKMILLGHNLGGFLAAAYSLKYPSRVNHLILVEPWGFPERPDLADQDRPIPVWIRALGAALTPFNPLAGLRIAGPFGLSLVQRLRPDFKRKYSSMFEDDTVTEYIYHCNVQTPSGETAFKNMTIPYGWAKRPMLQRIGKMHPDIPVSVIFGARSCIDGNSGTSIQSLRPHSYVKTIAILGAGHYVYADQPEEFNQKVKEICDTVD
MOR ag counter = OPRM1 agonists via beta-arrestin recruitment, confirmation, counter-screen for mouse HTR2A agonist project, cell-based, luminescence, single concentration | U2OS OPRM1 beta-arrestin PathHunter; DMSO 0%, DAMGO 9.3 µM 100% | activation, % at 9.3 µM | hit rate 5.3% among 2,300 | shares compounds with m5-HT2A agonist;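 active = mean activation above the mean of DMSO-only wells plus 3 SD, cut at about 0.5% in these data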
m5-HT2A ag conf = mouse HTR2A agonists, beta-arrestin recruitment, confirmation, cell-based, luminescence, CHO-K1 PathHunter, triplicate; AID 624381, 2012; shares compounds with m5-HT2A agonist; DMSO 0%, 30 µM serotonin 100%; hit rate 19% among 2,300; activation, % at 7.6 µM;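 active = mean activation across triplicates above the hit threshold derived in the original primary screen, cut at about 15% in these data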
Numbers without * were called inactive; · = no result given. A selection: hits, their analogues and other compounds. The true share with any hit is near 2.4%.

SMILES | NOD2 RIPK2 PPI | TLR9-MyD88 inh | CRFR2-BP antag | m5-HT2A agonist | TLR4 MyD88 comp | ABHD5-PLIN5 inh | MOR ag counter | m5-HT2A ag conf
CCOC(=O)[C@]12CCCC=C1N(Cc1ccccc1)C(=O)[C@H](CC(=O)N1CCN(C(=O)c3ccco3)CC1)C2 | -11 | · | · | -2 | · | 8 | · | ·
CC(=O)N1C[C@H]2CON(C)[C@H]2C[C@H]1c1ccccc1Br | 3 | -3 | -8 | 18* | · | -2 | -1 | -4
CCOC(=O)/C=C(\C)N1N=C(c2ccccc2)CC1c1ccccc1 (stereo not given) | 2 | 8 | 1 | 20* | 3 | 4 | -1 | -3
Cc1ccnc(N2CCCC(C(=O)Nc3nnc(C)s3)C2)n1 (stereo not given) | -2 | 0 | -24 | -5 | -2 | -3 | · | ·
Cc1cccc(C)c1N1C(=O)c2ccccc2NC(=O)C1C(=O)NCCc1ccccc1F (stereo not given) | -9 | · | · | 3 | · | 0 | · | ·
O=C(OCc1ccccc1)N1CCCC2CC1c1ccccc12 (stereo not given) | -9 | 4 | -6 | -5 | · | -8 | · | ·
CSc1cccc(NS(=O)(=O)c2cn(C)cn2)c1 | -7 | -25 | 0 | 17* | · | 8 | -1 | -2
CC(NC(=O)Cn1c(=O)oc2cc(S(=O)(=O)N3CCCC3)ccc21)c1ccccc1 (stereo not given) | 8 | -8 | 27 | 18* | 0 | 8 | -1 | -5
CCCCC[C@@H](C)N1C[C@@H](COCc2ccccc2)Oc2cc(N3CCC[C@H]3COC)ccc2S1(=O)=O | -10 | · | · | 1 | · | -9 | · | ·
C/C(=C\C(=O)c1ncc(C(F)(F)F)cc1Cl)N(C)C | -9 | -6 | -9 | 21* | -1 | -1 | -1 | -6
CCOc1ccc2oc(-c3ccccc3)c(C(=O)N(C)C)c2c1 | -1 | -1 | 0 | -4 | 0 | 3 | · | ·
c1ccc(Nc2nc(Nc3ccccc3)nc(N3CCNCC3)n2)cc1 | -2 | 1 | -1 | 20* | · | 5 | 0 | 11
Cc1ccnc(NC(=O)c2cccc(NC(=O)CC3SC(N4CCCCC4)=NC3=O)c2)c1 (stereo not given) | -1 | -1 | 2 | 15* | · | -3 | 0 | -1
Cc1cc(NC(=O)CSc2nnc(COc3ccccc3)n2Cc2ccco2)no1 | -7 | -7 | 2 | -4 | 3 | 2 | · | ·
COc1ccc2c(c1)C(=O)O[C@@H](c1ccccc1)C[C@@H](O)C(=O)CC2 | -5 | · | · | -3 | · | -11 | · | ·
O=C1/C(=C/c2cccs2)Cc2ccccc21 | -3 | 7 | 7 | 2 | -4 | -1 | · | ·
Cc1cc(NC(=O)CSc2nc(-c3cccs3)cc(C(F)(F)F)n2)no1 | -13 | 8 | -21 | -5 | 6 | -2 | · | ·
CCC(C)CN1C(=O)CSCC1(C)C(=O)Nc1ccc2c(c1)OCCO2 (stereo not given) | -19 | · | · | 0 | · | -13 | · | ·
COc1cc(C(=O)N2CCN(C3CCCCC3)CC2)cc(OC)c1OC | -7 | 3 | 15 | 15* | · | -5 | 0 | -3
CSc1ncnc2c1ncn2CCCNc1ccc(C)c(C)c1 | -12 | 2 | 0 | -3 | · | -5 | · | ·
CCc1nc2ccc(C(=O)NCCc3ccccn3)cn2c1N(CC)CCOC | 13 | · | · | 1 | · | 8 | · | ·
Cc1cccc(C)c1OCc1cc(C(=O)N2CCCC2c2nonc2C)no1 (stereo not given) | -2 | 4 | 0 | 14* | · | -1 | 0 | 4
O=C1CN(C(=O)CSc2nnc(Nc3ccccc3)s2)c2ccccc2N1 | -6 | -1 | -12 | 2 | 8 | -2 | · | ·
Cc1cccc(Cl)c1NC(=O)NCCCN1CCCCC1C (stereo not given) | -3 | · | · | 2 | · | -3 | · | ·
CCCCN(C)C(=O)c1sc(=O)n(Cc2ccc(Cl)c(Cl)c2)c1C | 12 | · | · | 0 | · | -8 | · | ·
SMILES | NOD2 RIPK2 PPI | TLR9-MyD88 inh | CRFR2-BP antag | m5-HT2A agonist | TLR4 MyD88 comp | ABHD5-PLIN5 inh | MOR ag counter | m5-HT2A ag conf
CC(Sc1nc2cc([N+](=O)[O-])ccc2n1-c1ccc(F)cc1)C(=O)NCc1ccc2c(c1)OCO2 (stereo not given) | 0 | -1 | 25 | 0 | -5 | 11 | · | ·
COC(=O)C(C)Sc1nnc(Cc2cc(=O)[nH]c(=O)[nH]2)n1-c1cc(C)ccc1C (stereo not given) | -6 | -5 | 11 | 31* | 3 | -3 | 0 | -3
CC(=O)OCCCNc1cc(Sc2nc3ccccc3s2)c2nonc2c1[N+](=O)[O-] | -7 | 1 | -21 | 1 | 15 | -13 | · | ·
Cc1nc2ncnn2c(C)c1CCC(=O)NCCCN1CCN(c2cccc(Cl)c2)CC1 | -18 | 2 | 8 | 24* | -6 | 4 | 0.9* | 80*
Cc1ccc(S(=O)(=O)N2[C@H](CC(=O)c3ccc(Cl)c(Cl)c3)OC[C@@H]2C)cc1 | -15 | · | · | -8 | · | -9 | · | ·
COc1ccc(/C=C/C(=O)Nc2nonc2NC(C)=O)cc1 | -4 | -11 | 18 | 25* | 12 | 2 | -1 | -3
CN(C)CCNc1ncnc2c1ncn2[C@H]1CN(Cc2ccncc2)C[C@@H](CO)O1 | 3 | · | · | 6 | · | 3 | · | ·
C[C@@H]1CN([C@@H](C)CO)C(=O)c2cc(Br)cnc2O[C@H]1CN(C)C(=O)Cc1ccccn1 | -3 | -2 | 6 | -1 | · | 2 | · | ·
O=C(Nc1ccc(Cl)cc1)c1ccco1 | 7 | -15 | 6 | 15* | · | 0 | 0 | -3
CCCN(CCC)CCNC(=O)c1cc2c(-c3ccc(Cl)cc3)nn(C)c2s1 | 1 | 3 | 2 | 30* | · | 12 | 0 | 51*
CC[C@@H](NC(=O)[C@@H](Cc1ccccc1)NC(=O)CC[C@H]1O[C@@H](n2ccc(=O)[nH]c2=O)[C@H](O)[C@@H]1O)c1ccccc1 | 10 | · | · | -2 | · | 0 | · | ·
O=C1NC(Cc2ccccc2)c2nc3ccc(F)cc3c(=O)n2-c2ncccc21 (stereo not given) | -10 | 8 | 22 | -7 | · | -2 | · | ·
CCCCCNC(=O)C(c1ccc(-c2ccccc2)cc1)n1c(=O)c(-c2ccccc2)nc2ccccc21 (stereo not given) | 6 | · | · | -4 | · | -3 | · | ·
COc1ccc(C(=O)NCCn2cc(SCC(N)=O)c3ccccc32)cc1 | 0 | 9 | 5 | 16* | · | -10 | -1 | -6
CCC(=O)Nc1nnc(Sc2ccc(N(C)C)cc2)s1 | 13 | -6 | -26 | -2 | 14 | -11 | · | ·
CC(C)/C=C1\CCCCC1N(C)C(=O)NC(C)C (stereo not given) | 2 | -3 | 12 | 28* | 8 | 2 | -1 | -6
COc1cc2c(c(OC)c1OC)-c1ccc(N(C)CC(OC)OC)c(=O)cc1[C@@H](NC(C)=O)CC2 | -14 | -89 | -5 | 25* | · | -1 | -1 | -4
